# Assay outcomes as filed in PubChem.
# TDP1 cell noCPT: qHTS for Inhibitors of human tyrosyl-DNA phosphodiesterase 1 (TDP1): qHTS in cells in absence of CPT. DT40 Tdp1-/- hTDP1 cells, no CPT, ATP luminescence, 48 h. 420,000 tested, 15% active. Potency, µM (doses to about 46.2 µM), inactives show at the top dose activity change, negative = growth inhibition, most hits filed as inhibitors. AID 686978, 2013; further: potency means the concentration at half of the fitted maximal effect; nearly all actives have a fitted effect of over 55% in size
#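 Luminescent ATP content (CellTiter-Glo) served as the growth readout. Knockout chicken DT40 cells expressing human TDP1 were exposed to compounds without camptothecin for a minimum 48 hr at 37 °C.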
# IL-1B inflam inh: qHTS for Inhibitors of Inflammasome Signaling: IL-1-beta AlphaLISA Primary Screen. THP-1 LPS/ATP IL-1B secretion, AlphaLISA, 16 h; stronger effect = lower value. activity change, % at 57.5 µM. 360,000 tested, 4.7% active. AID 743279, 2014; in the data active means activity change below about -50%; inconclusive means mostly about -30% to -49%
#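 THP-1 cells pretreated 1 hr with compounds (up to 57.5 uM final), then stimulated with LPS (250 ng/mL final) plus ATP (1.25 mM final); secreted IL-1B measured by AlphaLISA after 16 hr, decreased signal indicating inhibition.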
# uPA surface inh: qHTS for Inhibitors of Cell Surface uPA Generation; cell surface uPA generation assay, qHTS; Potency, µM (highest dose often 38.3 µM), for inactives: top-dose activity change, negative = inhibition, usual class: inhibitors; 330,000 tested, 0.31% active; AID 540303, 2011; active means well fitted inhibition curve with a large enough effect; inconclusive means small, poorly fitted or top-dose-only effect; inactive means no such curve, though single readings can be large or run the other way; tested in mouse RAW 264.7 cells; further: potency means the concentration at half of the fitted maximal effect; nearly all actives have a fitted effect of over 55% in size
# HT1080 IDH1KD tx: qHTS for induction of synthetic lethality in tumor cells producing 2HG: qHTS for the HT-1080-IDH1KD cell line. HT-1080 IDH1 knockdown viability, ATP luminescence, 48 h. Potency, µM (top dose mostly 46.1 µM), for the others: top-dose activity, negative = toxicity, usual class: cytotoxic. 360,000 tested, 2% active. AID 686971, 2013;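 further: potency means the concentration at half of the fitted maximal effect; 0% = DMSO wells and -100% = cell-free medium wells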
#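 Using the IDH1-knockdown HT-1080 line run in the same batch and compound series as the NT line, viability after 48 h at 37 °C was determined by CellTiter-Glo luminescence and expressed as % activity.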
# TDP1 cell CPT: qHTS for Inhibitors of human tyrosyl-DNA phosphodiesterase 1 (TDP1): qHTS in cells in presence of CPT | chicken DT40 Tdp1-/-;hTDP1 cells + 20 nM CPT, ATP luminescence, 48 h | Potency, µM (top dose mostly 46.2 µM), for inactives: top-dose activity change, negative = growth inhibition, hits mostly inhibitors | 420,000 tested, 12% active | AID 686979, 2013; further: potency means the concentration at half of the fitted maximal effect; nearly all actives have a fitted effect of over 55% in size
#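 Cell growth measured by CellTiter-Glo luminescence after a minimum 48 h, 37 C compound exposure with 20 nM CPT in Tdp1-knockout DT40 cells stably expressing hTDP1, seeded 400/well; qHTS titration format.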
# HT1080-NT tox: qHTS for induction of synthetic lethality in tumor cells producing 2HG: qHTS for the HT-1080-NT fibrosarcoma cell line | AID 686970, 2013 | 360,000 tested, 1.6% active | Potency, µM (titrated, usually from 46.1 µM), without a hit: at the top dose activity, negative = less viability, actives largely listed as cytotoxic | HT-1080-NT fibrosarcoma viability, CellTiter-Glo ATP luminescence, 48 h;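 further: NT is the 2HG producing partner of a matched IDH1 knockdown line; potency means the concentration at half of the fitted maximal effect; 0% = DMSO-treated cells and -100% = media-only wells without cells; nearly all actives have a fitted effect of over 55% in size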
#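 HT-1080-NT; 750 cells/well; 5% FBS RPMI; 48 h compound, 37 degrees C; CellTiter-Glo luminescence; curve fitting and curve-class assignment.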
# Active calls of the source: *; ? = inconclusive; / = not tested or not shown; [ ] = dose if it differs, or a comment. Only some compounds are listed: those with a hit (about 19% of all), similar ones and a draw of the others. Unless noted, the call rests on the fitted dose curve; in most records, active means well fitted curve in the direction sought with a large enough effect; inconclusive means small, poorly fitted or top-dose-only effect, or another doubt; inactive means no such curve, though single readings can be large; an effect the other way counts as inactive or inconclusive. Unless noted, on the % scale 0 is the no-effect control and ±100 the full control effect.
SMILES,TDP1 cell noCPT,IL-1B inflam inh,uPA surface inh,HT1080 IDH1KD tx,TDP1 cell CPT,HT1080-NT tox
COC(=O)c1cc(S(=O)(=O)N(Cc2ccccc2)C(C)(C)C)c[nH]1,16.4µM*,45.8,-28.5%,23.1µM*,18.4µM*,?
Nc1n[nH]c(N)c1N=Nc1ccc(F)cc1,-6.3%,-27.5,-26.6%,9.2%,0.5%,8.6%
Cc1ccccc1NS(=O)(=O)c1ccc(Br)s1,-2.6%,/,/,/,-9.5%,/
COCc1cn(CC(C)n2c(=O)c3ccccc3n2Cc2cc(C(C)C)no2)nn1 (stereo not drawn),2.9%,8.3,/,9.2%,17.6%,4.5%
CCCCCCCCCCCCCCCCn1cc[n+](C)c1,0.461µM*,-95.6*,?,20.6µM*,0.461µM*,16.4µM*
CCOC(=O)c1c(C)n(CC(O)CN(C)C)c2cc(Br)c(OC)cc12 (stereo not drawn),?,-78.7*,-2.4%,-11.7%,21.9%,-0.1%
N#Cc1nc(N2CCCCC2)nc(N2CCOCC2)n1,16.4µM*,-55.3*,-0.2%,-17.8%,13µM*,-15.5%
COc1ccc(F)cc1S(=O)(=O)NCC1CCCO1 (stereo not drawn),-2.9%,-5.8,3.5%,21.2%,6.7%,?
Cn1c(=O)n(-c2ccc(F)c(Cl)c2)c(=O)c2sc3ccccc3c21,-25.2%,/,/,/,-26.1%,/
Cc1nnc(-c2cccc(Br)c2)c2cn(-c3ccc(Br)cc3)nc12,14.6µM*,42.7,3.9%,-26.6%,?,-11.8%
COC(=O)[C@@]1(Cc2ccc(OC)cc2)[C@H]2c3cc(C(=O)N4CCCC4)n(CCc4ccc(OC)c(Br)c4)c3C[C@H]2CN1C(=O)c1ccccc1,20.6µM*,0.0,/,5.6%,14.6µM*,23.0%
COc1cc2cc(C(=O)Nc3ccccc3)c(N)nc2cc1OC,20.6µM*,?,1.5%,6.7%,?,4.6%
CC(O)CSc1nc2c(c(=O)n(C)c(=O)n2C)n1CCCc1ccccc1 (stereo not drawn),?,21.1,-1.9%,-6.6%,?,-4.1%
COc1cccc(CNS(=O)(=O)c2ccc(N3CCCCS3(=O)=O)cc2)c1,16.4µM*,/,/,/,23.1µM*,/
O=C(c1cc(COc2cccc(C(F)(F)F)c2)on1)N1CCc2ccccc2C1,-19.4%,0.0,7.4%,-5.3%,?,-3.9%
CCc1cccc2c(C(=O)CN3C(=O)NC4(CCc5ccccc54)C3=O)c[nH]c12 (stereo not drawn),4.61µM*,-57.7*,-10.6%,?,4.61µM*,?
COCC(=O)OC1CCn2c1nc1c2C(=O)C(C)=C(NC(C)=O)C1=O (stereo not drawn),2.31µM*,-1.5,-9.2%,4.61µM*,2.59µM*,7.31µM*
CCOc1ccc(S(=O)(=O)N(C(=O)c2ccncc2)c2ccc3oc(C)c(C(=O)OC)c3c2)cc1,0.92µM*,/,/,/,1.03µM*,/
COC(=O)c1c(C)oc2c1cc(NS(=O)(=O)c1cccs1)c1ccccc12,-22.2%,-3.1,-1.9%,?,-23.5%,?
O=C(O)CSc1c2c(nc3cc(C(=O)Nc4ccc(F)c(Cl)c4)ccc13)CCC2,-1.8%,/,/,/,11.4%,/
COc1cc(OC)c(NC(=O)CN2C(=O)CCn3nc(-c4cccn4C)cc32)cc1Cl,-1.9%,/,/,/,-14.2%,/
O=C(CSc1ncnc2c1nnn2Cc1ccccc1F)NCC1CCCO1 (stereo not drawn),-25.3%,-90.1*,-17.5%,?,?,-17.3%
C=CCOc1cccn2c(N(C)C(=O)c3ccc(OC)cc3)c(CC)nc12,-22.3%,0.0,/,?,?,19.6%
CCN(CC)C(=S)S,?,/,/,/,23.7µM*,/
C=C(C)Cn1c(N2CCC(Cc3ccccc3)CC2)nc2c1c(=O)[nH]c(=O)n2C,?,6.9,-1.0%,?,?,?
SMILES,TDP1 cell noCPT,IL-1B inflam inh,uPA surface inh,HT1080 IDH1KD tx,TDP1 cell CPT,HT1080-NT tox
Cc1ccc(CNC(=O)CS(=O)(=O)Cc2nc(-c3ccccc3C)oc2C)cc1,16.4µM*,/,/,/,?,/
C=CCn1c[n+](CC(=O)c2ccc(Br)s2)c2ccccc21,11.6µM*,-65.4*,-0.7%,-8.6%,20.6µM*,-21.0%
Cc1cc(N/N=C/c2ccccc2)nc(NCc2ccccc2)n1,2.59µM*,-4.2,-7.5%,-4.5%,4.61µM*,-19.9%
CCCCCC(=O)/C=C/C=C\CCCCCCCC(=O)O,3.3%[0.628 µM],/,/,/,2.8%[0.628 µM],/
CCOC(=O)C1CCN(c2cc3c(cc2NC(=O)c2ccccc2Br)n(C)c(=O)n3C)CC1,18.4µM*,24.8,4.6%,-0.6%,?,-4.7%
CCc1nc(SCC(=O)Nc2ccc(F)cc2F)c2c(=O)n(C)c(=O)n(C)c2n1,?,0.0,12.6%,4.1%,?,0.5%
Fc1ccccc1Cc1noc(CN2CCN(C/C=C/c3ccccc3)CC2)n1,18.4µM*,-12.9,-6.5%,-2.5%,18.4µM*,20.0%
CNS(=O)(=O)c1ccc(NCC2COc3ccccc3O2)c([N+](=O)[O-])c1 (stereo not drawn),?,-19.2,-7.3%,-13.5%,?,-16.4%
CC1CCN(c2nc3ccccn3c(=O)c2C=O)CC1,0.0%,33.5,11.6%,-6.2%,-13.0%,3.8%
CCN(CC)C(=S)NC(=O)c1ccc(OC)c(Br)c1,?,28.4,6.5%,-6.9%,?,-18.0%
CCN(CC)c1ccc(NC(=O)C(NS(=O)(=O)c2cccs2)C(C)C)c(C)c1 (stereo not drawn),20.6µM*,/,/,/,20.6µM*,/
COc1ccccc1NC(=O)Nc1nc(CC(=O)N2CCN(c3ccccc3F)CC2)cs1,18.4µM*,-22.7,-2.8%,?,?,-21.0%
COC(=O)CCCC(=O)N(C)CC1CCCN(CCc2ccccc2C)C1 (stereo not drawn),?,-1.1,1.6%,15.9%,-17.3%,9.5%
Cn1nc(C(=O)NCc2cccs2)c2ccccc2c1=O,-26.5%,7.3,-0.2%,-0.1%,-6.7%,14.0%
O=C(c1cc(C(F)(F)F)cc(C(F)(F)F)c1)N1CCC2(CC1)CCN(c1ccccc1)CC2,-10.2%,/,/,/,5.7%,/
